Measurements taken from PubChem BioAssay AID1159580 (chemical genetic matrix, 2015).
In all, about 5,500 compounds went through this assay and about 2,000 (36%) were called active. Another 18% or so got no clear call; they are omitted. Rule as the data show it: active = normalized growth mostly below about 0.91 (no sharp cut-off); inconclusive = no clear call, values can overlap the other calls; inactive = mostly above about 0.92. Some of the results follow.

Assay: chemical genetic growth profiling, strain panel (AID 1159580);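 also: tested at 20 µM; growth read once vehicle control cultures reached saturation at 30 °C; 1 = growth at the plate median or of vehicle wells; lower values mean less growth of the strain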
Settings: growth OD

Measured: normalized growth

CC(=O)Oc1ccccc1C(=O)Oc1ccccc1C(=O)O
inactive: S. cerevisiae deletion strains, locus YJR075W, strain HOC1, hits give low values 1.02 | S. cerevisiae deletion strains, locus YKL009W, strain mrt4, hits give low values 0.981 | S. cerevisiae deletion strains, locus YKL068W, hits give low values 0.985 | S. cerevisiae deletion strains, locus YKL085W, strain MDH1 (second series), hits give low values 0.998 | S. cerevisiae deletion strains, locus YKL085W, strain MDH1, hits give low values 0.998 | S. cerevisiae deletion strains, locus YKL160W, strain elf1, hits give low values 0.999 | S. cerevisiae deletion strains, locus YKL190W, strain CNB1, hits give low values 1 | S. cerevisiae deletion strains, locus YKR001C, strain vps1, hits give low values 0.979 | S. cerevisiae deletion strains, locus YKR026C, strain gcn3, hits give low values 1.01 | S. cerevisiae deletion strains, locus YKR091W, strain srl3, hits give low values 1 | S. cerevisiae deletion strains, locus YLL001W, strain dnm1, hits give low values 1 | S. cerevisiae deletion strains, locus YLL026W, hits give low values 1.01 | S. cerevisiae deletion strains, locus YLL041C, strain sdh2, hits give low values 1 | S. cerevisiae deletion strains, locus YLR027C, strain aat2, hits give low values 1.01 | S. cerevisiae deletion strains, locus YLR039C, strain RIC1, hits give low values 0.983 | S. cerevisiae deletion strains, locus YLR058C, strain SHM2, hits give low values 0.995 | S. cerevisiae deletion strains, locus YLR102C, strain apc9, hits give low values 0.976 | S. cerevisiae deletion strains, locus YLR113W, strain HOG1, hits give low values 0.977 | S. cerevisiae deletion strains, locus YLR221C, strain rsa3, hits give low values 0.998 | S. cerevisiae deletion strains, locus YLR258W, strain gsy2, hits give low values 0.994 | S. cerevisiae deletion strains, locus YLR262C, strain YPT6 (second series), hits give low values 1 | S. cerevisiae deletion strains, locus YLR262C, strain YPT6, hits give low values 0.969 | S. cerevisiae deletion strains, locus YLR268W, strain sec22, hits give low values 1 | S. cerevisiae deletion strains, locus YLR320W, strain mms22, hits give low values 0.998 | S. cerevisiae deletion strains, locus YLR330W, strain CHS5, hits give low values 0.992 | S. cerevisiae deletion strains, locus YLR342W, strain FKS1 (second series), hits give low values 0.99 | S. cerevisiae deletion strains, locus YLR342W, strain FKS1, hits give low values 1 | S. cerevisiae deletion strains, locus YLR357W, strain rsc2, hits give low values 1.01 | S. cerevisiae deletion strains, locus YLR370C, strain arc18, hits give low values 1 | S. cerevisiae deletion strains, locus YLR371W, strain rom2, hits give low values 0.975 | S. cerevisiae deletion strains, locus YLR384C, strain iki3, hits give low values 0.995 | S. cerevisiae deletion strains, locus YLR418C, strain cdc73, hits give low values 0.997 | S. cerevisiae deletion strains, locus YML016C, strain PPZ1, hits give low values 0.996 | S. cerevisiae deletion strains, locus YML032C, strain rad52, hits give low values 0.983 | S. cerevisiae deletion strains, locus YML120C, strain ndi1, hits give low values 1.01 | S. cerevisiae deletion strains, locus YML124C, strain tub3, hits give low values 0.992 | S. cerevisiae deletion strains, locus YMR058W, strain fet3, hits give low values 1.01 | S. cerevisiae deletion strains, locus YMR078C, strain ctf18, hits give low values 0.984 | S. cerevisiae deletion strains, locus YMR125W, strain sto1, hits give low values 0.986 | S. cerevisiae deletion strains, locus YMR129W, hits give low values 0.997 | S. cerevisiae deletion strains, locus YMR205C, strain PFK2, hits give low values 0.998 | S. cerevisiae deletion strains, locus YMR223W, strain ubp8, hits give low values 0.969 | S. cerevisiae deletion strains, locus YMR231W, strain pep5, hits give low values 0.996 | S. cerevisiae deletion strains, locus YMR263W, strain SAP30, hits give low values 1.01 | S. cerevisiae deletion strains, locus YMR307W, strain GAS1, hits give low values 0.995 | S. cerevisiae deletion strains, locus YNL067W, strain RPL9B, hits give low values 1.01 | S. cerevisiae deletion strains, locus YNL071W, strain lat1, hits give low values 1.01 | S. cerevisiae deletion strains, locus YNL128W, strain TEP1, hits give low values 1 | S. cerevisiae deletion strains, locus YNL153C, strain GIM3, hits give low values 1.01 | S. cerevisiae deletion strains, locus YNL183C, strain NPR1, hits give low values 0.921 | S. cerevisiae deletion strains, locus YNL209W, strain ssb2, hits give low values 1.01 | S. cerevisiae deletion strains, locus YNL233W, strain BNI4, hits give low values 0.999 | S. cerevisiae deletion strains, locus YNL248C, strain rpa49, hits give low values 0.925 | S. cerevisiae deletion strains, locus YNL250W, strain rad50, hits give low values 0.974 | S. cerevisiae deletion strains, locus YNL271C, strain bni1, hits give low values 0.971 | S. cerevisiae deletion strains, locus YNL298W, strain CLA4, hits give low values 0.979 | S. cerevisiae deletion strains, locus YNL307C, strain MCK1, hits give low values 0.983 | S. cerevisiae deletion strains, locus YNL322C, strain KRE1 (second series), hits give low values 0.998 | S. cerevisiae deletion strains, locus YNL322C, strain KRE1, hits give low values 1 | S. cerevisiae deletion strains, locus YNR049C, strain mso1, hits give low values 1.01 | S. cerevisiae deletion strains, locus YNR052C, strain pop2, hits give low values 0.975 | S. cerevisiae deletion strains, locus YOL006C, strain TOP1, hits give low values 1 | S. cerevisiae deletion strains, locus YOL012C, strain htz1 0.794 | S. cerevisiae deletion strains, locus YOL147C, strain pex11, hits give low values 0.991 | S. cerevisiae deletion strains, locus YOR001W, strain rrp6, hits give low values 0.972 | S. cerevisiae deletion strains, locus YOR061W, strain CKA2, hits give low values 0.995 | S. cerevisiae deletion strains, locus YOR069W, strain VPS5, hits give low values 0.992 | S. cerevisiae deletion strains, locus YOR070C, strain gyp1, hits give low values 1.02 | S. cerevisiae deletion strains, locus YOR080W, strain dia2, hits give low values 1 | S. cerevisiae deletion strains, locus YOR083W, strain WHI5, hits give low values 1.01 | S. cerevisiae deletion strains, locus YOR106W, strain vam3, hits give low values 1.01 | S. cerevisiae deletion strains, locus YOR136W, strain idh2, hits give low values 0.978 | S. cerevisiae deletion strains, locus YOR144C, strain elg1, hits give low values 0.991 | S. cerevisiae deletion strains, locus YOR184W, strain ser1, hits give low values 0.971 | S. cerevisiae deletion strains, locus YOR231W, strain MKK1, hits give low values 0.992 | S. cerevisiae deletion strains, locus YOR265W, strain rbl2, hits give low values 1.03 | S. cerevisiae deletion strains, locus YOR270C, strain vph1, hits give low values 1.01 | S. cerevisiae deletion strains, locus YOR290C, strain snf2, hits give low values 0.974 | S. cerevisiae deletion strains, locus YOR316C, strain cot1, hits give low values 0.978 | S. cerevisiae deletion strains, locus YPL051W, strain arl3, hits give low values 1.03 | S. cerevisiae deletion strains, locus YPL055C, strain LGE1, hits give low values 1.02 | S. cerevisiae deletion strains, locus YPL078C, strain atp4, hits give low values 0.998 | S. cerevisiae deletion strains, locus YPL106C, strain sse1, hits give low values 0.993 | S. cerevisiae deletion strains, locus YPL240C, strain hsp82, hits give low values 1.01 | S. cerevisiae deletion strains, locus YPL241C, strain CIN2, hits give low values 0.965 | S. cerevisiae deletion strains, locus YPL256C, strain CLN2, hits give low values 0.992 | S. cerevisiae deletion strains, locus YPR119W, strain clb2, hits give low values 0.991 | S. cerevisiae deletion strains, locus YPR141C, strain kar3, hits give low values 0.975 | S. cerevisiae deletion strains, locus YPR163C, strain tif3, hits give low values 0.987 | S. cerevisiae deletion strains, locus YPR167C, strain met16, hits give low values 0.988 | S. cerevisiae deletion strains, strain wtn01, hits give low values 0.998 | S. cerevisiae strains, strain wild type, hits give low values 0.998
